Unmarked numbers belong to inactive results. The rule behind the calls is not given here.

One experiment in a line: blockers of DNA damage checkpoint Chk1 activation – imaging, HeLa, hydroxyurea, phospho-Chk1 antibody, percent positive cells, primary screen (AID 1186). Particulars: hydroxyurea-induced phospho-Chk1 immunofluorescence imaging, higher = more signal.
On to `[N-]=[N+]=NCc1ccccc1C[C@]1(C(=O)N2CCCCC2)COC(c2ccc(OCCCO)cc2)=N1`, for which the z-score is -0.749.
Same read-out and setting: the value for `C=C(C(=O)CC[C@H](OC(=O)c1ccccc1-c1ccccc1C(=O)O)c1ccc(OCCO)cc1)C(C)C` was -0.0593.
Still for that read-out and setting: the value for `COCCOC(=O)N1C(=O)[C@@]2(c3cc(C#CCCO)ccc31)[C@H](c1ccc(O)cc1)N1[C@H](c3ccccc3)[C@H](c3ccccc3)OC(=O)[C@H]1[C@@H]2C(=O)NC[C@H](O)c1ccccc1` was 0.0615.
For `CCCCC(=C=CC[C@@H](O)c1ccccc1OCCO)C[C@@H](O)c1ccccn1`, the z-score is -0.0323.
In the case of `COC(=O)[C@]1(Cc2ccccc2CN=[N+]=[N-])N=C(c2ccc(OCCCO)cc2)O[C@@H]1c1ccccc1N=[N+]=[N-]`, the z-score is -0.485.
`O=C1O[C@H](c2ccccc2)[C@H](c2ccccc2)N2[C@H]1[C@@H](C(=O)O)[C@]1(C(=O)Nc3ccccc31)[C@H]2c1ccc(OCCO)cc1`: the z-score is 0.618.
On the same count and under the same terms, in the case of `CC(C)C[C@@H]1NC(=O)[C@H]2C[C@@H](C(=O)O)[C@@H](c3cccc(OCCO)c3)N2C1=O` it was -0.03; in that of `O=C1C[C@@](C(=O)NCC(F)(F)F)(c2ccc([N+](=O)[O-])cc2)[C@@H](c2ccc(CO)cc2I)N1CC12CC3CC(CC(C3)C1)C2`, -0.353.
Same read-out and setting: the value for `CCCC=C(CCC)[C@@H](NC(=O)c1ccc(C(=O)OC)cc1)c1ccc(C(=O)OC)cc1` was 0.151; that for `CC1(C)OB(/C=C\CC(OC(=O)c2ccncc2)c2ccccc2)OC1(C)C` (configuration not stated) was 0.301.

A further experiment is described as follows: blockers of DNA damage checkpoint Chk1 activation – imaging, HeLa, hydroxyurea, phospho-Chk1 nuclear intensity, primary screen (AID 1187). Note: test concentration not given here. Particulars: hydroxyurea-induced phospho-Chk1 immunofluorescence imaging, higher = more signal.
With `C=C(C(=O)CC[C@@H](OC(=O)c1ccccc1-c1ccccc1C(=O)O)c1ccc(OCCO)cc1)C(C)C`, the z-score is 0.59.
For `O=C(c1ccccc1)N1Cc2ccccc2C[C@@]2(N=C(c3ccc(OCCCO)cc3)O[C@H]2c2ccccc2)C1=O`, the z-score was 0.098.
On the same count and under the same terms, the value for `CC(C)C[C@@H]1NC(=O)[C@@H]2C[C@H](C(=O)NCCCCCNC(=O)CS)[C@H](c3ccc(O)cc3)N2C1=O` was 0.313; that for `COC(=O)c1ccc(OC)c(/C=C\CC(OC(=O)c2ccncc2)c2ccccc2)c1` (configuration not stated) was -0.432; that for `COC(=O)C(CC#Cc1ccc2c(c1)[C@]1(C(=O)N2)[C@H](C(N)=O)[C@H]2C(=O)O[C@H](c3ccccc3)[C@H](c3ccccc3)N2[C@@H]1c1ccccc1OCCO)C(=O)OC` was -0.137.
The same measure, in the same setting: in the case of `C=CCNC(=O)[C@H]1[C@@H]2C(=O)O[C@@H](c3ccccc3)[C@@H](c3ccccc3)N2[C@@H](c2ccc(O)cc2)[C@]12C(=O)Nc1ccc(C#CCC(C(=O)OC)C(=O)OC)cc12` it was 0.543; in that of `C#CCN(C(=O)OC(C)(C)C)[C@H](CO)c1ccccc1`, -0.368; in that of `COCCCNC(=O)[C@@]1(Cc2ccccc2I)c2ccccc2C(=O)N(C2CCCCC2)[C@H]1c1ccc(CO)cc1`, 0.155.
The same measure, in the same setting: in the case of `COC(=O)[C@@]1(Cc2ccc(F)cc2)[C@H]2c3cc(C(=O)N4CCCC4)n(CCSCCO)c3C[C@H]2CN1C(=O)c1ccccc1` it was 0.827; in that of `COC(=O)[C@]1(Cc2ccccc2N=[N+]=[N-])N=C(c2ccc(OCCCO)cc2)O[C@@H]1c1ccccc1CN=[N+]=[N-]`, -0.437.
`COc1cccc(C)c1NC(=O)O[C@H]1[C@H](OC(=O)Nc2ccccc2)[C@@H](OC(=O)Nc2ccccc2)[C@@H](OC)O[C@@H]1CO`: the z-score was -0.515.
The same measure, in the same setting: in the case of `[N-]=[N+]=NCc1ccccc1C[C@@]1(C(=O)NCCN2CCOCC2)N=C(c2ccc(OCCCO)cc2)O[C@@H]1c1ccccc1` it was 0.47; in that of `C=CC[C@H](O)c1ccc(O)c(F)c1`, -0.264.
Still for that read-out and setting: in the case of `Cc1ccc(S(=O)(=O)N2[C@@H](c3ccccc3)C(C(=O)O)=CC[C@H]2c2ccc(F)cc2)cc1` it was 0.391.
The same measure, in the same setting: the value for `C=CCNC(=O)[C@H]1[C@@H]2C(=O)O[C@@H](c3ccccc3)[C@@H](c3ccccc3)N2[C@@H](c2ccc(O)cc2)[C@]12C(=O)N(C(=O)OCCOC)c1ccc(C#Cc3ccc(OC)cc3)cc12` was 0.21; that for `CC(C)(C)OC(=O)CC[C@]1(C(=O)N2CCOCC2)COC(c2ccc(OCCCO)cc2)=N1` was -0.0926; that for `C=CCNC(=O)[C@@H]1[C@H]2C(=O)O[C@H](c3ccccc3)[C@H](c3ccccc3)N2[C@H](c2ccc(O)cc2)[C@@]12C(=O)Nc1ccc(C#CC3=CCCCC3)cc12` was -0.275.

Source of the values: PubChem BioAssay.
